Assay [1] has as its target Progesterone receptor (Homo sapiens) (UniProt P06401). The assay can be described thus: qHTS assay to identify small molecule agonists of the progesterone receptor (PR) signaling pathway (AID 1346784; calls by dose curve; note: nearly all actives have a fitted effect of over 30% in size; note: potency is the fitted concentration of half-maximal effect). An outline of the steps:
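PR-UAS-bla HEK 293T cells (beta-lactamase reporter under UAS) in 2% charcoal-stripped FBS, dosed with 23 nL compound after 6 hr, incubated 16hr at 37C. LiveBLAzer B/G FRET substrate added, fluorescence read after 2 hours.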
A general note: In qHTS, concentration-response curves come from the screen itself.

For assay [2] the target is unchanged. The assay can be described thus: qHTS assay to identify small molecule antagonists of the progesterone receptor (PR) signaling pathway (AID 1346795; active = well fitted inhibition curve with a large enough effect in the signal ratio in the repeat runs, not every such curve was filed as active; the % refers to the signal ratio). An outline of the steps: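 PR-UAS-bla HEK293T cells with beta-lactamase reporter under UAS control, in 2% charcoal-stripped FBS, treated with compounds plus 1 nM promegestone (R5020, final) for 16 hr at 37C. Read-out: FRET beta-lactamase substrate fluorescence after 2 hr at room temperature.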

A short description of assay [3]: qHTS assay to identify small molecule antagonists of the progesterone receptor (PR) signaling pathway - cell viability counter screen (AID 1346798). Note: series mostly up to about 92 µM; nearly all actives have a fitted effect of over 50% in size. The gist of the method: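 PR-UAS-bla HEK293T cells, 3,000/well in 2% charcoal-stripped FBS medium, dosed with compounds plus R5020 agonist and incubated 16 h at 37C. Viability then measured in the same wells by CellTiter-Glo luminescence after 30 min at RT.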

Assay [4] can be described thus: qHTS assay to identify small molecule agonists of the progesterone receptor (PR) signaling pathway - cell viability counter screen (AID 1346799; calls by dose curve; note: nearly all actives have a fitted effect of over 45% in size). An outline of the steps:
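Counter screen in the PR-UAS-bla HEK293T wells (2% charcoal-stripped FBS, 16 h compound exposure at 37 C) after the bla read. CellTiter-Glo added, 30 min at room temperature, luminescence read as cell viability.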

Assay [5] can be described thus: qHTS assay to identify small molecule antagonists of the TGF-beta/Smad signaling pathway - cell viability counter screen (AID 1346824). Note: nearly all actives have a fitted effect of over 50% in size. The gist of the method:
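SBE-bla HEK 293T cells were plated overnight at 37 C, then given compounds in DMSO plus TGF-beta1 (added as 0.25 ng/mL solution) for 5 hr. After the bla read, CellTiter-Glo was added to the same wells and luminescence read after 30 min at room temperature.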

A short description of assay [6]: qHTS assay to identify small molecule agonists of the TGF-beta/Smad signaling pathway - cell viability counter screen (AID 1346829). Note: top concentration of the series differs between compounds; nearly all actives have a fitted effect of over 45% in size. The gist of the method:
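After overnight seating at 37 C and 5% CO2, reporter cells got compounds for 5 hr and FRET substrate for 2 hr; cell viability then came from CellTiter-Glo luminescence.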

The nature of assay [7]: qHTS assay to identify small molecule agonists of the TGF-beta/Smad signaling pathway (AID 1346859; active = well fitted activation curve with a large enough effect in the signal ratio in the repeat runs, not every such curve was filed as active; the % refers to the signal ratio; note: series mostly up to about 77 µM). The gist of the method:
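SBE-bla HEK293T cells plated overnight, then compound exposure for 5 h at 37 C. Beta-lactamase reporter read with LiveBLAzer B/G FRET substrate after 2 h at room temperature, fluorescence at 405 nm excitation, 460/530 nm emission.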

The target of assay [8] is Thyrotropin-releasing hormone receptor (Homo sapiens) (UniProt P34981). Put plainly: qHTS assay to identify small molecule antagonists of the thyrotropin-releasing hormone receptor (TRHR) signaling pathway (AID 1346877; active = well fitted inhibition curve with a large enough effect in the repeat runs, not every such curve was filed as active; note: series mostly up to about 51 µM). An outline of the steps:
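Calcium signal in dye-loaded TRHR/HEK293 cells; compounds added 5 min before TRH (1 nM final); fluorescence monitored 3 min at 1 s steps.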

Assay [9] has the same target. The assay can be described thus: qHTS assay to identify small molecule agonists of the thyrotropin-releasing hormone receptor (TRHR) signaling pathway (AID 1346891; calls by dose curve; note: potency is the fitted concentration of half-maximal effect; for activation: series mostly up to about 58 µM). An outline of the steps:
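HEK293 cells expressing TRHR plated 18 h at 37 C/5% CO2, calcium dye-loaded 2 h at 37 C, then compound added (agonist mode); kinetic calcium fluorescence read 3 min at 1 s intervals; 15 concentrations in triplicate.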

The nature of assay [10]: Human pregnane X receptor (PXR) small molecule agonists, qHTS cell viability counter screen (AID 1346977). Note: nearly all actives have a fitted effect of over 50% in size. An outline of the steps:
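PXR-Luc HepG2 cells (2,000/well, 5% charcoal-stripped FBS) preincubated 5 hr, then exposed to compounds 24 hr at 37 C. Viability read in the same wells by CellTiter-Fluor fluorescence, reagent added at 23 hr, 1 hr incubation.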

The text below walks through data of PubChem BioAssay (Tox21).

A number with no mark means an inactive call. Records with an inconclusive call do not appear. The source made the active and inactive calls. Unless noted, calls come from the whole dose curve; as a rule, active = well fitted curve in the direction sought with a large enough effect in the repeat runs; inconclusive = weak or mixed curves; inactive = no such curve, though single readings can be large; an effect the other way counts as inactive or inconclusive.

Progesterone receptor (Homo sapiens), sequence (P06401 whole entry, looked up): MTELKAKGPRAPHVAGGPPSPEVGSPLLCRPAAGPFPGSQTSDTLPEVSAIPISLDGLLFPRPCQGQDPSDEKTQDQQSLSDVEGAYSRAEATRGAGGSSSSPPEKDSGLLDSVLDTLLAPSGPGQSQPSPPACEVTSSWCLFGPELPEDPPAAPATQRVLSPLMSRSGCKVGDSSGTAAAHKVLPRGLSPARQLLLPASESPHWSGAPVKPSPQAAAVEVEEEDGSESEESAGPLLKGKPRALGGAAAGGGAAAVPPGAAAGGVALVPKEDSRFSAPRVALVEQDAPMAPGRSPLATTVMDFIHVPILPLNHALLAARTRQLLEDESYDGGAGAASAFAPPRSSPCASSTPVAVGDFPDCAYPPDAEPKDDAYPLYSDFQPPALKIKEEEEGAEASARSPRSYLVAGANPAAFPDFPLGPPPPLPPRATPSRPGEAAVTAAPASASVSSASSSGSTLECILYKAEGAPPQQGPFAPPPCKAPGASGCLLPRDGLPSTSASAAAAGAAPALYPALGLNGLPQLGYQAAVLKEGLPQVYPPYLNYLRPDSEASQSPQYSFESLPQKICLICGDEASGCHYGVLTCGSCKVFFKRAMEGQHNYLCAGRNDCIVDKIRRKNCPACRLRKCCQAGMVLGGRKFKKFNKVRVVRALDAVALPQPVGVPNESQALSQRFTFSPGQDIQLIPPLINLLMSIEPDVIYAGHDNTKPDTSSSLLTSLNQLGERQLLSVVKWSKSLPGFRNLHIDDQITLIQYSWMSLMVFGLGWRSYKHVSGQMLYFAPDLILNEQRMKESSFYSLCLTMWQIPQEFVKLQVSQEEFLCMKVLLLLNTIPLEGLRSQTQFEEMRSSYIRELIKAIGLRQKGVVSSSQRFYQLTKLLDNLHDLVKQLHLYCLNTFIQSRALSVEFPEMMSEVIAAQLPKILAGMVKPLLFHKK
Thyrotropin-releasing hormone receptor (Homo sapiens), sequence (P34981 whole entry, looked up): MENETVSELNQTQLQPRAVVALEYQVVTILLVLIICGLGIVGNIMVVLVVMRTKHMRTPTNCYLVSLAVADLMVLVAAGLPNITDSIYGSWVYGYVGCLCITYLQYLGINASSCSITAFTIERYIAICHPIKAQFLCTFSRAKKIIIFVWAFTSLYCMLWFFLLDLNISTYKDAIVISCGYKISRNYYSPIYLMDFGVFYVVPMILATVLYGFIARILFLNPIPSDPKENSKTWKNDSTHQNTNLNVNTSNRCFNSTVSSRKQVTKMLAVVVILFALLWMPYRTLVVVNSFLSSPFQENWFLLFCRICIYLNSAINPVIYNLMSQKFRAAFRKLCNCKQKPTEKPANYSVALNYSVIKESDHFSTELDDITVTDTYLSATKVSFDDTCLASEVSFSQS

For the compound `CC(C)Nc1nc(N)nc(Cl)n1`, the Potency entry in assay [1], in [2], in assay [3], in assay [4], in [9] and in assay [10] was “inactive” each time. For the same compound, the call in [5], in assay [6], in [7] and in [8] was inactive.
`CCCN(CCC)C(=O)C(CCC(=O)O)NC(=O)c1ccccc1` (stereo not drawn): the Potency entry in assay [1], in assay [2], in assay [3], in assay [4] and in assay [9] was “inactive” throughout. For the same compound, the outcome in assay [5], in assay [6], in assay [7] and in assay [8] was inactive.
For `C=O`, the Potency entry in assay [1], in assay [2], in assay [3], in assay [4] and in [9] was “inactive” in each case. In addition, the outcome in [5], in assay [6], in assay [7] and in [8] was inactive.
`CCCNC(C)C(=O)Nc1c(C)csc1C(=O)OC` (stereo not drawn): the Potency result in assay [1], in [2], in [3] and in assay [4] was “inactive” in each case. For the same compound, the call in assay [5], in [6] and in assay [7] was inactive.
With `CC(C)CCCCCCc1ccc(OCCOCCO)cc1`, the Potency result in assay [1], in assay [2], in assay [3] and in assay [4] was “inactive” throughout. Moreover, the result in assay [5], in [6] and in assay [7] was inactive.
Take `CN(CC1(C)CCCO1)S(=O)(=O)c1ccc(Cl)c(S(N)(=O)=O)c1` (stereo not drawn): the Potency entry in assay [1], in assay [2], in [3], in [4], in assay [9] and in assay [10] was “inactive” throughout. Also, the compound was classed as inactive in assay [5], in [6], in assay [7] and in assay [8].
Regarding `CC1(C)S[C@@H]2[C@H](NC(=O)C(C(=O)O)c3ccccc3)C(=O)N2[C@H]1C(=O)O` (stereo partly drawn), the Potency entry in assay [1], in assay [2], in assay [3], in assay [4], in assay [9] and in assay [10] was “inactive” throughout. Also, the outcome in assay [5], in [6], in assay [7] and in assay [8] was inactive.
For `CC/C=C\CCOC(=O)C(C)C`, the Potency entry in assay [1], in assay [2], in assay [3], in assay [4], in assay [9] and in assay [10] was “inactive” in each case. For the same compound, the result in assay [5], in assay [6], in assay [7] and in assay [8] was inactive.
On to `OCCN(CCO)c1ccccc1`, for which the Potency result in [1], in assay [2], in [3], in assay [4] and in assay [9] was “inactive” each time. The result in assay [5], in assay [6], in [7] and in assay [8] was inactive.
On to `C[C@]12C(=O)OC(=O)[C@H]1[C@H]1C=C[C@@H]2C1`, for which the Potency entry in assay [1], in [2], in [3], in assay [4] and in [9] was “inactive” throughout. Besides, the compound was classed as inactive in [5], in [6], in assay [7] and in assay [8].
For the compound `CC(=O)Oc1cc(C(C)C)c(OCCN(C)C)cc1C`, the Potency entry in assay [1], in assay [2], in assay [3], in assay [4] and in [9] was “inactive” in each case. For the same compound, the result in assay [5], in assay [6], in assay [7] and in assay [8] was inactive.
Regarding `NC1=NCC2c3ccccc3Cc3ccccc3N12` (stereo not drawn), the Potency entry in [1], in [2], in assay [3], in [4], in assay [9] and in assay [10] was “inactive” each time. Further, the outcome in assay [5], in assay [6], in assay [7] and in assay [8] was inactive.
`COc1nc(C)nc(NC(=O)NS(=O)(=O)c2ccccc2OCCCl)n1`: the Potency result in [1], in assay [2], in assay [3], in assay [4], in assay [9] and in assay [10] was “inactive” each time. The result in [5], in assay [6], in assay [7] and in assay [8] was inactive.
For the compound `FC(F)(F)C(F)(F)C(F)(F)C(F)(F)C(F)(F)C(F)(F)C(F)(F)C(F)(F)Br`, the Potency result in assay [1], in assay [2], in [3], in assay [4] and in assay [9] was “inactive” in each case. Further, the compound was called inactive in assay [5], in assay [6], in assay [7] and in assay [8].
For `CCC(=O)Nc1ccc(O)cc1`, the Potency entry in assay [1], in [2], in assay [3], in assay [4], in assay [9] and in assay [10] was “inactive” each time. The call in [5], in [6], in [7] and in assay [8] was inactive.
For `CCOC(=O)[C@H](CCc1ccccc1)N[C@@H](C)C(=O)N1Cc2cc(OC)c(OC)cc2C[C@H]1C(=O)O`, the Potency entry in [1], in assay [2], in assay [3], in assay [4], in [9] and in [10] was “inactive” throughout. The compound was called inactive in assay [5], in assay [6], in assay [7] and in [8].
On to `CC(C)(C)c1cccc(O)c1`, for which the Potency entry in [1], in assay [2], in assay [3], in assay [4], in [9] and in assay [10] was “inactive” throughout. The outcome in [5], in assay [6], in assay [7] and in [8] was inactive.
For `CC1=C(CC(=O)O)c2cc(F)ccc2/C1=C\c1ccc(S(C)(=O)=O)cc1`, the Potency result in [1], in assay [2], in [3], in assay [4], in assay [9] and in assay [10] was “inactive” throughout. Also, the compound was called inactive in assay [5], in [6] and in [8].
Turning to `N#CSCC(=O)O`, the Potency result in assay [1], in assay [2], in assay [3], in assay [4] and in assay [10] was “inactive” throughout. In addition, the outcome in [5], in [6] and in [7] was inactive.
For the compound `CN1CCC[C@@H]1Cc1c[nH]c2ccc(CCS(=O)(=O)c3ccccc3)cc12`, the Potency entry in [1], in assay [2], in assay [3], in [4], in assay [9] and in assay [10] was “inactive” in each case. The result in assay [5], in assay [6], in [7] and in assay [8] was inactive.
For `C[C@@H](N)C(=O)O`, the Potency entry in [1], in [2], in [3], in assay [4] and in assay [10] was “inactive” each time. Besides, the compound was classed as inactive in [5], in assay [6] and in [7].
As for `CC(C)NCC(O)COc1ccc(CCOCC2CC2)cc1` (stereo not drawn), the Potency result in assay [1], in assay [2], in assay [3], in [4] and in [10] was “inactive” throughout. The result in [5], in assay [6] and in [7] was inactive.
Turning to `COc1ccccc1OCC(O)COC(N)=O` (stereo not drawn), the Potency result in assay [1], in assay [2], in assay [3], in assay [4] and in assay [9] was “inactive” in each case. Also, the outcome in [5], in [7] and in assay [8] was inactive.
Turning to `O=C(CC(=O)C(F)(F)F)c1ccccc1`, the Potency in [1] is 8.76 µM (active); in assay [9] it was 39.5 µM (active). The Potency result in assay [2], in [3], in assay [4] and in [10] was “inactive” each time. Moreover, the result in [5], in [6] and in assay [7] was inactive.
Turning to `CC(=O)OC1C2(C)CCC(C2)C1(C)C` (stereo not drawn), the Potency entry in [1], in [2], in [3], in assay [4], in assay [9] and in assay [10] was “inactive” in each case. Further, the outcome in assay [5], in assay [6], in assay [7] and in assay [8] was inactive.
